The structures appear in SMILES notation. Counter-ions that a name gives are not always drawn. ± gives the standard deviation.

The assay has as its system THP-1. The assay is described as follows: THP-1 cell loss relative to DMSO control; higher = more host cell loss (toxicity); extreme values may be limits of the assay. Particulars: 10 µM; 4 days; infection: M. tuberculosis H37Rv. The protocol: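 OICR kinase inhibitor library screened in duplicate at 10 uM against M. tuberculosis-infected THP-1 macrophages, 4 days at 37 C. THP-1 cell loss (cytotoxicity or loss of adherence) was quantified from Hoechst-stained nuclei counts by high-content imaging and normalised to the 1% DMSO control; 100 = complete loss of host cells.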
Regarding `CN1CCC(Nc2ncc3ncnc(Nc4ccc(F)c(Cl)c4)c3n2)CC1` [BIBX 1382 dihydrochloride], the THP-1 cell loss turned out to be 17.8 ± 14%.
Under `CO[C@@H]1[C@H](N(C)C(=O)c2ccccc2)C[C@H]2O[C@]1(C)n1c3ccccc3c3c4c(c5c6ccccc6n2c5c31)C(=O)NC4` stands 30.8 ± 4.7%.
Under `N#Cc1c(NC(=O)c2cccc3ccccc23)sc2c1CCCC2` stands 60.6 ± 15%; under `COc1cc2ncnc(-n3nc(-c4ccccn4)nc3N)c2cc1OC`, 67 ± 15%.
In the case of `Cc1ccc(-n2nc(C(C)(C)C)cc2NC(=O)Nc2ccc(OCCN3CCOCC3)c3ccccc23)cc1` it was 50 ± 71%.
For `COc1cc2c(Nc3ccc(NC(=O)c4ccccc4)cc3)ncnc2cc1OCCCN1CCOCC1`, the THP-1 cell loss was found to be 27.2 ± 1.4%.
In the case of `CO[C@H]1C[C@@H]2CC[C@@H](C)[C@@](O)(O2)C(=O)C(=O)N2CCCC[C@H]2C(=O)O[C@H]([C@H](C)C[C@@H]2CC[C@@H](O)[C@H](OC)C2)CC(=O)[C@H](C)/C=C(\C)[C@@H](O)[C@@H](OC)C(=O)[C@H](C)C[C@H](C)/C=C/C=C/C=C/1C` [Rapamycin] it was 33.4 ± 6.3%; in that of `Cc1ncc(-c2ccnc(Nc3ccc(S(C)(=O)=O)cc3)n2)n1C(C)C`, 100%; in that of `Nc1nccc(-c2c(-c3ccc(F)cc3)ncn2C2CCCCC2)n1`, 75 ± 8.6%.
Under `COc1cc(C[C@H]2C(=O)OC[C@@H]2Cc2ccc(OC)c(OC)c2)ccc1O` [Arctigenin] stands 35 ± 18%; under `CNC(=O)c1cc(Oc2ccc(NC(=O)Nc3ccc(Cl)c(C(F)(F)F)c3)c(F)c2)ccn1`, 43.8 ± 13%; under `N#CCNC(=O)c1ccc(-c2ccnc(Nc3ccc(N4CCOCC4)cc3)n2)cc1`, 100%.
Under `CC#CC(=O)Nc1cc2c(Nc3ccc(F)c(Cl)c3)ncnc2cn1` stands 89.9 ± 14%.
Regarding `O=C(c1ccc(Nc2nccc(-c3cc4ccccc4s3)n2)cc1)N1CCC(N2CCCC2)CC1`, the THP-1 cell loss stood at 100%.
Regarding `NC(=O)Nc1sc(-c2ccc(F)cc2)cc1C(N)=O`, the THP-1 cell loss turned out to be 76.1 ± 3%.
The compound `Cc1cc(C=C2C(=O)C=CC2=O)cc(C)c1O` came in with a THP-1 cell loss of 1.15 ± 1.6%.
Under `CC(=O)c1c(C)c2cnc(Nc3ccc(N4CCNCC4)cn3)nc2n(C2CCCC2)c1=O` stands 30.5 ± 8.2%.
Take `Cc1ccc(S(=O)(=O)Nc2nc3ccccc3nc2Nc2ccc3nsnc3c2)cc1`: the THP-1 cell loss amounted to 40.9 ± 5.2%.
Under `Cc1cc(N2CCOCC2)cc2[nH]c(-c3c(NC[C@@H](O)c4cccc(Cl)c4)cc[nH]c3=O)nc12` stands 21.7 ± 10%; under `CCN1/C(=C/C(C)=O)Sc2ccc(OC)cc21`, 12.5 ± 2.4%; under `Cc1c[nH]c(/C=C2\C(=O)Nc3ccccc32)c1CCC(=O)O`, 10.8 ± 15%.
Under `COc1cc2/c(=N/c3ccc(Br)cc3F)nc[nH]c2cc1OCC1CCN(C)CC1` [Vandetanib] stands 40.7 ± 6.5%; under `Cc1cn(-c2cc(NC(=O)c3ccc(C)c(Nc4nccc(-c5cccnc5)n4)c3)cc(C(F)(F)F)c2)cn1` [Nilotinib], 75.3 ± 35%; under `O=C(Nc1nc2ccccc2n1CCN1CCOCC1)c1cccc([N+](=O)[O-])c1` [IRAK-1/4 Inhibitor I], 2.5 ± 3.5%.
Under `Nc1nc(Nc2ccc(S(N)(=O)=O)cc2)nn1C(=S)Nc1c(F)cccc1F` [Cdk1/2 Inhibitor III] stands 5.81 ± 8.1%; under `OCCn1cc(-c2ccc3c(c2)CC/C3=N\O)c(-c2ccncc2)n1`, 9.27 ± 7.9%.
In turn, `CC1=C(C(=O)Nc2cc3cn[nH]c3cc2F)C(c2ccc(C(F)(F)F)cc2)CC(=O)N1` (stereo not given) yielded a THP-1 cell loss of 0%.
Under `O=C1NC(=O)c2c1c(-c1ccccc1)cc1[nH]c3ccc(O)cc3c21` stands 77.75 ± 0.7%; under `CNC(=O)c1cc(Oc2ccc(NC(=O)Nc3ccc(Cl)c(C(F)(F)F)c3)cc2)ccn1` [Sorafenib], 100%.
Under `Cn1c(Nc2ccc(C(F)(F)F)cc2)nc2cc(Oc3ccnc(-c4ncc(C(F)(F)F)[nH]4)c3)ccc21` stands 100%.
Under `COc1cc2nccc(Oc3ccc(NC(=O)NC4CC4)c(Cl)c3)c2cc1C(N)=O` stands 20.6 ± 14%; under `N#CC(c1ccnc(NCCc2cccnc2)n1)c1nc2ccccc2s1` (stereo not given), 100%.
Turning to `Nc1cc(C(F)(F)F)c(-c2cc(N3CCOCC3)nc(N3CCOCC3)n2)cn1`, the THP-1 cell loss was 73.3 ± 38%.
Under `Oc1c2ccccc2c2c3c(cccc13)N=N2` stands 19.8 ± 16%; under `COc1cc(N2CCC(N3CCN(C)CC3)CC2)ccc1Nc1ncc(Cl)c(Nc2ccccc2S(=O)(=O)C(C)C)n1`, 26.4 ± 0.6%.
`CC(=O)Nc1cccc(-n2c(=O)n(C3CC3)c(=O)c3c(Nc4ccc(I)cc4F)n(C)c(=O)c(C)c32)c1`: the THP-1 cell loss is 100%.
Compound `CCN(CC)CCNC(=O)c1c(C)[nH]c(/C=C2\C(=O)Nc3ccc(F)cc32)c1C` [Sunitinib Malate] displayed a THP-1 cell loss of 53.7 ± 18%.
In the case of `O=C(O)c1cc(N(Cc2ccccc2O)Cc2cc(O)ccc2O)ccc1O` [Lavendustin A] it was 4.39 ± 6.2%.
In the case of `CO[C@H]1C[C@@H]2CC[C@@H](C)[C@@](O)(O2)C(=O)C(=O)N2CCCC[C@H]2C(=O)O[C@H]([C@H](C)C[C@@H]2CC[C@@H](OC(=O)C(C)(CO)CO)[C@H](OC)C2)CC(=O)[C@H](C)/C=C(\C)[C@@H](O)[C@@H](OC)C(=O)[C@H](C)C[C@H](C)/C=C/C=C/C=C/1C` [Temsirolimus] it was 43 ± 2%; in that of `Cc1nc(Nc2ncc(C(=O)Nc3c(C)cccc3Cl)s2)cc(N2CCN(CCO)CC2)n1` [Dasatinib], 34.7 ± 4.4%.

The record behind these values is the supplement of paper PMC7530171.
